Source: PubChem (several laboratories)
CRFR2-BP antag: blocks CRF-induced signaling of the CRF-BP/CRF-R2 complex. 350,000 compounds, 0.59% hits. HEK293 CRF-R2/CRF-BP, CRF-induced calcium fluorescence. inhibition, % at 11.8 µM. AID 588475;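 active means inhibition of the ligand-induced calcium signal above about 50% at the single tested concentration, limit read from the data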
TMEM16A act: mouse TMEM16A channel activation, primary screen; HEK293 TMEM16A/YFP-H148Q/I152L, iodide quench fluorescence; stronger effect = lower value; B-score at 10 µM; Q8BHY3; 340,000 compounds, 0.3% hits;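 active means fluorescence-ratio B-score plate-corrected deviation score at least 3 library SD below zero, with starting fluorescence score within 5 deviations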;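 further: channel opened by trigger with iodide after compound preincubation; score built on the fluorescence ratio of max minus min over baseline; more negative score means more quench and so TMEM16A activation or potentiation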
TMEM16A inh: mouse TMEM16A channel inhibition, primary screen; normalized B-score (activity score, 25-100; higher = stronger inhibition) at 10 µM; Q8BHY3; AID 588511; HEK293 TMEM16A/YFP iodide influx fluorescence, ionomycin; 310,000 compounds, 1.2% hits;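 active means ratio plate-corrected score three or more library SD toward inhibition, starting fluorescence score within five deviations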;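 further: score derived from kinetic fluorescence span divided by baseline fluorescence per well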
MPTP inh: blocks calcium-induced mitochondrial swelling; isolated mouse mitochondria, Ca2+ swelling absorbance, 30 min; inhibition, % at 10 µM; 360,000 compounds, 1.4% hits;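 active means inhibition of 50% or more, scaled per plate between neutral and stimulator controls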;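 further: 0% = DMSO wells given calcium and 100% = 1 mM EGTA wells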
CRFBP-R2 agonist: CRF-BP/CRF-R2 complex agonism; HEK293 CRF-R2/CRF-BP, calcium dye fluorescence (FLIPR); percent of saturating CRF peptide response; activation, % at 13.2 µM; 350,000 compounds, 0.46% hits; AID 588473;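 active means activation of at least 50%, plus an integration ratio under a set limit after plate pattern correction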;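 further: plate controls were neutral control wells without compound for no effect and CRF at EC100 for full effect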
NR3A LBD binder: NR3A (human) ligand-binding domain modulation. 340,000 compounds, 2.5% hits. NR3A LBD differential scanning fluorimetry, Tm shift; 0% = protein alone, 100% = glycine-bound protein. Tm shift relative to glycine control, % at 25 µM;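 active means melting temperature shift of at least 10% of the positive control shift, at one fixed dose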
MPTP counter: membrane potential counter-screen of mitochondrial pore inhibitors; inhibition, % at 10 µM; AID 624504; 5,000 compounds, 78% hits; shares compounds with MPTP inh; isolated mitochondria, Rhodamine 123 fluorescence; in the data active means inhibition above about 22%;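 further: 0% = DMSO vehicle and 100% = positive control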
MPTP swell DR: dose response confirmation of mitochondrial permeability transition pore inhibitors | shares compounds with MPTP inh | isolated mitochondria swelling, absorbance | IC50, µM | 780 compounds, 58% hits | AID 651561; in the data active means IC50 below about 20 µM
MPTP counter DR: MPTP inhibitor counter-screen activity, dose response | shares compounds with MPTP inh | isolated mitochondria counterscreen, fluorescence read-out | IC50, µM | 780 compounds, 49% hits | AID 651564; in the data active means IC50 below about 80 µM
The depositor's hits bear a star; i = inactive; . = no result shown. An excerpt weighted towards active compounds, which were near 5.1% of everything screened.

SMILES	CRFR2-BP antag	TMEM16A act	TMEM16A inh	MPTP inh	CRFBP-R2 agonist	NR3A LBD binder	MPTP counter	others
O=C(CCSc1ccc(Cl)c(Cl)c1)NC12CC3CC(CC(C3)C1)C2	-10.5	i	i	52.1*	-0.6	-10.0	45.1*
O=C(NNC(=S)Nc1ccc(Cl)cc1Cl)c1ccc(N2CCOCC2)c([N+](=O)[O-])c1	2.4	i	i	98.4*	-1.3	23.9*	62.9*
Cc1ccc(S(=O)(=O)CC(=O)N(CCCN(C)C)c2nc3ccc(C)cc3s2)cc1	-14.1	i	i	89.7*	0.6	0.9	-12.3	MPTP swell DR=4.48*;MPTP counter DR=75*
CCC(C)c1ccccc1NC(=O)COC(=O)c1ccc2[nH]c3c(c2c1)CCCC3 (stereo unspecified)	-23.7	i	i	82.9*	0.7	7.4	72.7*
O=C(Nc1ccccc1C(=O)O)c1cc(S(=O)(=O)N2CCCCCC2)ccc1Cl	3.2	i	i	-0.4	-0.9	-5.8	.
CCCCNC(=O)C1(C)CCN1Cc1ccc(C#N)cc1 (stereo unspecified)	.	.	.	0.8	.	.	.
Cc1nn(C(=O)CCCC(=O)NCc2ccccc2)c2ccccc12	-7.6	i	i	-1.9	-1.7	5.0	.
Cc1ccccc1NC(=O)Cc1nc(COC(=O)c2ccccn2)cs1	-2.6	i	i	-1.0	0.8	0.6	.
O=C(CNC(c1ccccc1)c1ccccc1)Nc1ccccc1F	1.5	i	i	0.3	0.9	1.3	.
COc1ccc([C@H]2CC(=O)C=C(c3ccc(CNC(=O)OC(C)(C)C)cc3)C2)cc1	0.1	i	.	70.9*	-0.1	2.7	80.4*
CCN1/C(=C/c2ccc3ccccc3[n+]2CC)C=Cc2ccccc21	8.9	i	i	160.4*	-0.9	-0.9	68.4*
C[C@H](CO)N1C[C@H](C)[C@@H](CN(C)C(=O)Nc2ccccc2)Oc2ccc(NC(=O)Nc3ccc4c(c3)OCO4)cc2C1=O	10.6	i	.	-0.1	-1.4	-9.4	.
Cc1ccc(NC(=O)CN2C(=O)S/C(=C\c3cc(Cl)c(OCC(=O)O)c(Cl)c3)C2=O)cc1	1.8	i	i	0.2	2.0	0.2	.
CCOc1ccc(C(=O)Nc2ccc(N3CCN(C(C)=O)CC3)cc2)cc1[N+](=O)[O-]	1.4	i	i	3.0	0.1	-1.7	.
Cc1ccc(-n2ncc3c2CCCC3NC(=O)CSc2ccccn2)cc1C (stereo unspecified)	-21.3	i	i	1.7	-2.4	8.2	.
CCCCN1/C(=C/c2ccc3ccccc3[n+]2CC)Sc2ccccc21	-138.2	i	.	94.3*	128.1*	1.0	104.4*
CN(NC(=O)Nc1ccc(Cl)cc1)c1ncc(C(F)(F)F)cc1Cl	-47.4	i	i	87.8*	7.5	-1.2	91.3*
CCN1C(=O)[C@H]2[C@@H](c3ccc(C(F)(F)F)cc3)N[C@]3(CCCN(Cc4ccc(OC)cc4)C3=O)[C@H]2C1=O	-2.0	.	.	9.5	-1.1	.	.
O=C(NC(Nc1ncc(S(=O)(=O)c2ccc([N+](=O)[O-])cc2)s1)(C(F)(F)F)C(F)(F)F)c1ccc(Cl)cc1	62.2*	i	100*	99.7*	33.9	9.8	86.8*
O=C(OCc1csc(-c2ccccc2)n1)c1cccs1	23.1	i	i	-0.6	2.4	1.3	.
CCCn1c(=O)[nH]c(=O)c2c1nc(-c1ccc(OC(F)F)c(OC)c1)n2CCOC	5.7	i	i	80.4*	0.2	-1.9	-3.9	MPTP swell DR=>100;MPTP counter DR=>80
O=C(Cc1ccccc1)NCCc1ccc(Cl)cc1Cl	1.4	i	i	0.9	-0.5	-0.1	.
COc1ccccc1N(CC(=O)Nc1cccc(C(F)(F)F)c1)S(C)(=O)=O	-58.3	i	i	0.5	-2.9	0.4	.
CCCc1cc(C(=O)NNC(=S)NC2CCCCC2)cs1	-3.3	i	i	1.4	-2.1	0.9	.
COc1cc(/C=C2\SC(=S)N(NS(=O)(=O)c3ccccc3)C2=O)cc(OC)c1OC	27.3	i	i	5.2	-0.3	-8.1	.
SMILES	CRFR2-BP antag	TMEM16A act	TMEM16A inh	MPTP inh	CRFBP-R2 agonist	NR3A LBD binder	MPTP counter	others
CC(NC(=O)CCl)c1ccccc1Br (stereo unspecified)	-19.9	i	i	2.9	-1.1	2.0	.
N#CC(=C1C=C(Br)C(=NO)C=C1Cl)c1cccc2ccccc12	-36.9	.	.	76.3*	2.5	.	57.2*
O=C(Cn1cnc2sc3c(c2c1=O)CCCC3)NCC(=O)Nc1c(F)cc(F)cc1Br	1.0	i	i	-1.3	0.3	-0.2	.
Cc1cccc(C)c1NS(=O)(=O)c1ccc(NC(=O)c2ccc(Cl)c([N+](=O)[O-])c2)cc1	-17.8	i	i	74.5*	1.4	18.9*	80.7*
COc1cc2[nH]c(=O)n(C3CCCCC3)c(=O)c2cc1OC	19.9	i	i	0.2	1.5	2.2	.
COc1ccc2oc(C(=O)N(C)CCOc3ccc(Cl)cc3)c(C)c2c1	5.0	i	i	121.7*	0.1	-0.8	5.7	MPTP swell DR=i;MPTP counter DR=51.8*
COc1cc(OC)c2c(-c3cccc(-c4ccc(O)cc4)c3)cc(=O)oc2c1	-13.5	i	.	-0.6	-2.5	-7.9	.
CCN1/C(=C/c2cc[n+](C)cc2)C=Cc2cc(C)ccc21	-3.2	i	i	66.9*	-0.4	-1.3	70.0*
O=C(c1ccc(O)cc1)c1ccc(C(=O)c2ccc(O)cc2)cc1	4.5	i	i	69.4*	5.6	-2.8	33.8*
Cc1ccc(Cl)cc1-c1cc(C(=O)NCc2ccc(C(F)(F)F)cc2)[nH]n1	.	.	.	51.8*	.	.	96.4*
COC(=O)C1(CC2CC(c3cccc(Br)c3)=NO2)CCN(C(=O)OC(C)(C)C)CC1 (stereo unspecified)	1.0	i	i	53.7*	-0.5	-1.1	57.2*
COc1cccc(CNC2CCCc3ccccc32)c1OC (stereo unspecified)	-20.0	i	i	60.2*	-2.5	0.8	4.9	MPTP swell DR=>100;MPTP counter DR=>80
COc1ccc(OCCSCc2nnc(NC(=O)Nc3ccc(Cl)cc3)s2)cc1	-69.2	i	i	94.4*	2.2	2.4	71.4*
Cc1nc2ccccn2c1-c1ccnn1S(=O)(=O)c1ccc(F)cc1	-10.5	i	i	78.6*	-8.2	0.4	48.3*
CC12CN(C(=O)c3ccc([N+](=O)[O-])cc3)CC(C)(CN(C(=O)c3ccc([N+](=O)[O-])cc3)C1)C2=O	-1.0	.	i	.	0.8	0.2	.
